Potency data for one compound are collected here from PubChem BioAssay AID493220 (National Center for Advancing Translational Sciences (NCATS), 2011).

This experiment has as its target Polyunsaturated fatty acid lipoxygenase ALOX15 (Homo sapiens) (UniProt P16050). Put plainly: Inhibitors of 12-hLO (12-human lipoxygenase): 15hLO-1 Cuvette-Based Inhibition Counterscreen Assay for 12hLO Followup Compounds. Particulars: purified 15hLO-1, UV 234 nm product formation. The procedure:
Human lipoxygenase 15hLO-1 is a member of the closely related lipoxygenase family of enzymes which catalyze the site-specific oxidation of arachidonic acid to various hormone precursor molecules and as such is a candidate for drug development in a variety of disease areas, such as cancer and inflammation. The enzyme activity of 15hLO-1 was determined by a direct measurement of product formation by monitoring the absorbance at 234 nm in a 2 mL cuvette. IC50 values of inhibitors were obtained by measuring the enzymatic rate at a variety of concentrations (Carroll et al, Segraves et al). A purified preparation of human 15hLO-1 was supplied by Professor Ted Holman, University of California, Santa Cruz. This assay was run against 12hLO followup compounds with the goal of identifying selective 12hLO inhibitors. Assay Provider: Holman, T.R., University of California, Santa Cruz Screening Center PI: Austin, Christopher P. Screening Center: NIH Chemical Genomics Center
For control experiments, 2 mL of substrate buffer (10 uM arachidonic acid / 25 mM HEPES / 0.01% (v/v) Triton X-100, pH 8.0) was aliquoted in a cuvette with a magnetic stir bar. After equilibrium was ensured, an aliquot of inhibitor solvent was added (DMSO), and equilibrium was once again assured. […] 3; No change in absorbance ensured. […] 5; No change in absorbance ensured. […]
On the technique in general: The purpose of a counterscreen is to sort out artefacts and off-target activity.

The structures appear in SMILES notation. Results filed as inconclusive are left out. Active and inactive are the calls of the source. Calls follow the shape of the full dose curve.

Polyunsaturated fatty acid lipoxygenase ALOX15 (Homo sapiens), sequence (P16050 whole entry, looked up): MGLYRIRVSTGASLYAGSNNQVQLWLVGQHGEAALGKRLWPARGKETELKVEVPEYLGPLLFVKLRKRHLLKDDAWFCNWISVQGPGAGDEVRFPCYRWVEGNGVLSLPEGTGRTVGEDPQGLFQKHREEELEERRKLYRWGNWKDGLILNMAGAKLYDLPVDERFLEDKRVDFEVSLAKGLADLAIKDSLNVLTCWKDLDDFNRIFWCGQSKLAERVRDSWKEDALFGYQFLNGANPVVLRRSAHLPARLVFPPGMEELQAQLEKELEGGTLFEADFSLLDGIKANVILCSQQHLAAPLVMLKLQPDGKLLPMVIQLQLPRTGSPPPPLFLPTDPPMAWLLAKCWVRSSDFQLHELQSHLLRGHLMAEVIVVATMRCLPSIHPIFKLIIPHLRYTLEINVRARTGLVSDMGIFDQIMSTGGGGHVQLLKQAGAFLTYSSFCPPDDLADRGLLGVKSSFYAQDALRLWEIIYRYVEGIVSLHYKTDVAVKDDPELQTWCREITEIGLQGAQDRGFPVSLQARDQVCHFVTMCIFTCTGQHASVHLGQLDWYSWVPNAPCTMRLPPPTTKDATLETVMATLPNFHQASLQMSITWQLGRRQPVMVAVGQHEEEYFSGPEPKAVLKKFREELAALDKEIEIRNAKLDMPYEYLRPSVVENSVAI

Regarding `CC(Oc1ccc(Cl)cc1Cl)C(=O)Nc1ccc(S(=O)(=O)Nc2cnc3ccccc3n2)cc1` (stereo unspecified), the Potency is 30.8 µM (active).
